Structures are written as SMILES. Hit rate of the full screen: of about 330,000 compounds, about 10,000 (3%) were called active.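 Rule for the calls: active = inhibition of at least 50% at 8 µM in the primary screen; inactive = the rest.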 Many of the other results were omitted from the sample, so actives are more common in it than they were.

The target of this assay is Protein Mdm4 (Homo sapiens) + E3 ubiquitin-protein ligase Mdm2 (Homo sapiens) (UniProt O15151+Q00987). Kind of assay: disruptors of Mdm2/MdmX RING complex – cell-based, luminescence, split luciferase, SaOS-2, uHTS, primary screen (AID 485346). The note with it: SaOS-2 split-luciferase Mdm2/MdmX complementation, at 8 µM, hits give high values.
Chain of Protein Mdm4 (Homo sapiens) + E3 ubiquitin-protein ligase Mdm2 (Homo sapiens) (O15151 whole entry, looked up): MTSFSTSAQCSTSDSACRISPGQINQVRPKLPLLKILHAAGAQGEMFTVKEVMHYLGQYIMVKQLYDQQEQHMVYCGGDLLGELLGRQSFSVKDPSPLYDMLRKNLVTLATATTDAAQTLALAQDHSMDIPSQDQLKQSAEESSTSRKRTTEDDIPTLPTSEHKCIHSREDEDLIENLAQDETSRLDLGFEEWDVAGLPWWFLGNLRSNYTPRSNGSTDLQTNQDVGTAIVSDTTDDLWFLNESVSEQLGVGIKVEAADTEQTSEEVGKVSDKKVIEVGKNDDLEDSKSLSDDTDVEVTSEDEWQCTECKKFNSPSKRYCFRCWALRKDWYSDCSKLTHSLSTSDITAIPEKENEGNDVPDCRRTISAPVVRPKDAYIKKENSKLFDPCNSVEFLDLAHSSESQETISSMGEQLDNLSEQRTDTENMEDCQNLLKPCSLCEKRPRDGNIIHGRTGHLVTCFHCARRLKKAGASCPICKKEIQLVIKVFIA
Chain of Protein Mdm4 (Homo sapiens) + E3 ubiquitin-protein ligase Mdm2 (Homo sapiens) (Q00987 whole entry, looked up): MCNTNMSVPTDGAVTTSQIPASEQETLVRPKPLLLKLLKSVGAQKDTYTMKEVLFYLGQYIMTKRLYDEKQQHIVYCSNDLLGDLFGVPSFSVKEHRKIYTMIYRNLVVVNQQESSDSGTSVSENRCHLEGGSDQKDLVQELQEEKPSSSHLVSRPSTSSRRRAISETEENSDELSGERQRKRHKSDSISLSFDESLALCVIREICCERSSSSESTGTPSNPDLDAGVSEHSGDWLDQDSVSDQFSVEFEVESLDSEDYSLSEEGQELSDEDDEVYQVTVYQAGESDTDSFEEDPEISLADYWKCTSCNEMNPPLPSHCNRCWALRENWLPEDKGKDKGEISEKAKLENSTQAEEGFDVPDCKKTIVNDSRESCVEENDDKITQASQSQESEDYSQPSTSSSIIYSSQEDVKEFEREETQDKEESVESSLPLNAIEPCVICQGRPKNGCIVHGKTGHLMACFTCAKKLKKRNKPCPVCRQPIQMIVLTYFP
In the case of `Cc1ccccc1NC(=O)CN1C(=O)N/C(=C\c2cccn2-c2cccc(C(=O)O)c2)C1=O`, the inhibition was 11.8% (inactive).
The same measure for `CCOc1ccc(NC(=O)CN(C)C(=O)Cc2sc(C)nc2-c2ccc(F)cc2)cc1OCC`: 10.8% (inactive); for `O=C(NNC(=O)C(O)c1ccccc1)NC1CCCCC1` (stereo not drawn): 16.7% (inactive); for `CN(C(=O)c1c(Cl)cnn1C)C12CC3CC(CC(C3)C1)C2`: 4.45% (inactive).
The result for `Cc1ccc(-c2nnc(-c3ccc(NC(=O)c4cccs4)cc3)o2)cc1` reads 93.9% (active); that for `CN(C(=O)c1cccc([N+](=O)[O-])c1)c1ccccc1C(=O)NCc1ccccc1`, 10.9% (inactive).
As for `O=C(c1ccc[nH]c1=S)N1CCN(S(=O)(=O)c2ccc(Br)cc2Cl)CC1`, the inhibition is 2.6% (inactive).
The same measure for `CCOC(=O)Cc1csc(SCC(=O)Nc2ccc(C)cc2F)n1`: 7.22% (inactive).
Turning to `Cc1nn(Cc2ccccc2)c(C)c1C(=O)NCCN1C(=O)S/C(=C\c2ccc(F)cc2)C1=O`, the inhibition is 26.7% (inactive).
As for `Cc1ccc(C(=O)NCCNC(=O)c2cnccn2)cc1`, the inhibition is 18.3% (inactive).
The result for `COC(=O)c1ccc(Sc2ccc(F)cc2)c(N)c1` reads -11% (inactive); that for `Cc1nnc(NC(=O)c2ccc3nccnc3c2)s1`, 6.88% (inactive).
As for `Cc1ccc2nc(N(CCN(C)C)C(=O)C3=COCCO3)sc2c1`, the inhibition is 23.3% (inactive).
For the compound `COc1ccc(-c2cc(C(F)(F)F)nc(S(C)(=O)=O)n2)cc1OC`, the inhibition is 94.6% (active).
The result for `CCOc1ccc(C2c3[nH]c4ccccc4c3CCN2Cc2cn(CC)nc2C)cc1` (stereo not drawn) reads 12.1% (inactive); that for `Cc1nc(Nc2ccc(S(=O)(=O)N3CCCC3)cc2)c2nnn(Cc3ccccc3)c2n1`, 3.4% (inactive).
For `C=CCn1c(C)cc(C2=NNC(=NCC)SC2)c1C`, the inhibition was 97.3% (active).
Regarding `O=C(Nc1cc(S(=O)(=O)Nc2ccc(Cl)cc2)ccc1O)c1ccc(F)cc1F`, the inhibition is 6.95% (inactive).
`C=C(C)COc1ccc(-c2nc(N)ncc2-c2ccccc2OC)c(O)c1`: the inhibition was 17.9% (inactive).
With `CC1CN(C(=S)Nc2ccccc2F)CC(C)O1` (stereo not drawn), the inhibition was 28.4% (inactive).
The result for `Cc1cccc(NS(=O)(=O)c2cccc(C(=O)NNC(=O)c3ccccc3O)c2)c1` reads 46% (inactive).
For `COc1ccc(CCNCC(O)Cn2ccc3ccccc32)cc1OC` (stereo not drawn), the inhibition is 11.5% (inactive).
In the case of `CCN(C[C@H]1N[C@@](Cc2ccccc2)(C(=O)OC)[C@H]2C(=O)N(Cc3ccccc3)C(=O)[C@@H]12)C(=O)c1ccc(C)cc1`, the inhibition was 0.772% (inactive).
For the compound `Oc1[nH]c2ccc(Br)cc2c1N=Nc1nn[nH]n1`, the inhibition was 13.6% (inactive).
`OC(CNCCc1ccc(Cl)cc1Cl)COc1ccccc1` (stereo not drawn): the inhibition is -3.6% (inactive).
`CCOc1ncccc1C(=O)Nc1ccc(S(=O)(=O)Nc2nc(C)cc(C)n2)cc1`: the inhibition is -16.7% (inactive).
The same measure for `COc1ccc(CN2CCN(C(=O)c3cc(C4CC4)nn3-c3ccccc3)CC2)cc1F`: 12.7% (inactive); for `O=C(Cn1cnc2c(nnn2Cc2ccc(F)cc2)c1=O)NCc1ccc2c(c1)OCO2`: 7.94% (inactive); for `COc1ccc(C(=O)CSc2nnc(NC(=O)C3CC(=O)N(c4cccc(OC)c4)C3)s2)cc1` (stereo not drawn): -12.2% (inactive).
Take `COc1ccc(N2CCC(CNC(=S)Nc3c(C)cccc3C)C2)cc1` (stereo not drawn): the inhibition was 0.075% (inactive).
For the compound `CC(Nc1nc(C(F)(F)F)nc2ccccc12)c1cccs1` (stereo not drawn), the inhibition was 69.6% (active).
In the case of `CNC(=O)c1ccsc1NC(=O)c1ccc(S(=O)(=O)N2CCc3ccccc32)cc1`, the inhibition was 38% (inactive).
The result for `Oc1c(CN2CCCC2)cc(COCc2ccccc2)c2cccnc12` reads 75.7% (active).
On to `CCc1ccc(-n2c(SCc3cc(=O)n4cc(Br)ccc4n3)nc3[nH]ncc3c2=O)cc1`, for which the inhibition was 41.3% (inactive).
As for `COc1ccc(C(=O)Nc2nc(-c3ccc(OC)cc3)c(-c3ccc([N+](=O)[O-])cc3)s2)cc1`, the inhibition was 13.4% (inactive).
The result for `O=S(=O)(NCC1CN(S(=O)(=O)c2ccc3c(c2)OCCO3)C1)c1c(F)cccc1F` reads -1.76% (inactive).
The result for `Cc1c(Cl)cccc1NC(=O)Nc1ccc(C(=O)N2CCCC2)cc1` reads 41.9% (inactive).
The same measure for `C=CCN1C(=O)C(O)(CC(=O)c2ccccn2)c2ccccc21` (stereo not drawn): -5.9% (inactive); for `CCOC(=O)C1C(c2ccc(OC)c(OC)c2)c2c([nH][nH]c2=O)CC1(C)O` (stereo not drawn): -7.74% (inactive).
As to `Cc1ccc(-c2nc(-c3ccncc3)no2)c(C)c1`, the inhibition is -116% (inactive).
The result for `COc1cc2c(cc1NC(=O)COC(=O)/C=C/c1ccccc1)oc1ccccc12` reads 51.9% (active); that for `COc1ccc2sc(-c3ccc(S(C)(=O)=O)cc3)c(C#Cc3cncn3C)c2c1`, 69.9% (active).
Turning to `CC(C)(C)OC(=O)C[C@@H]1C/C=C\C[C@@H](CC(=O)N[C@H](CO)Cc2ccccc2)C(=O)NC[C@@H](c2ccccc2)OC1=O`, the inhibition is 13.2% (inactive).
The same measure for `O=C(Nc1cccc(C(F)(F)F)c1)c1ccc(N2CCNCC2)c([N+](=O)[O-])c1`: 52.8% (active).
In the case of `CCOC(=O)C1=C(c2ccccc2)NC(=O)NC1c1cc(OCC)c(O)c([N+](=O)[O-])c1` (stereo not drawn), the inhibition is -2.5% (inactive).
For the compound `C=CCOc1ccc(C(=O)Nc2ccccc2C(=O)N2CCCC2)cc1`, the inhibition was 2.51% (inactive).
Take `COc1cc(/C=N/NC(=O)Nc2ccccc2)ccc1OCCOc1ccccc1C`: the inhibition is 63.8% (active).
As for `Cc1ccc(-c2nn(-c3ccccc3)cc2/C=C2\SC(=S)N(CCCCCC(=O)O)C2=O)o1`, the inhibition was 34% (inactive).
As to `Cc1ccc(NC(=O)CCCNC(=O)c2ccc(Cl)cc2)cc1S(=O)(=O)N1CCCCC1`, the inhibition was 14.3% (inactive).
Take `COc1cc(SC)ccc1C(=O)Nc1cc(C)ccn1`: the inhibition was -133% (inactive).
On to `COC(=O)c1ccc(C2C3=C(Nc4nnnn42)c2ccccc2OC3)cc1` (stereo not drawn), for which the inhibition was 14.2% (inactive).
As to `Cc1ccc(Nc2nnc(SC(C)C(=O)NC3CC3)s2)cc1` (stereo not drawn), the inhibition was 22.3% (inactive).
Regarding `CC(OC(=O)c1ccc(-n2cnnn2)cc1)C(=O)NCc1ccccc1` (stereo not drawn), the inhibition was 8.29% (inactive).
The same measure for `O=C(COC(=O)c1cc(-c2cccs2)nn1-c1ccccc1)Nc1cc([N+](=O)[O-])ccc1Cl`: -2.96% (inactive); for `C=CC[C@@H](CC(=O)N[C@H](CO)Cc1ccccc1)C(=O)N[C@@H](COC(=O)[C@@H](CC=C)Cc1ccc(F)cc1)Cc1c[nH]c2ccccc12`: 16.4% (inactive).
The same measure for `CC1CCN(C(=O)c2ccc(CSc3ccc(Cl)cc3)cc2)CC1`: -14.2% (inactive).
As for `CCCOc1ccc(C2NC(=O)NC(c3ccccc3)=C2C(C)=O)cc1OCC` (stereo not drawn), the inhibition was 14.8% (inactive).
In the case of `N#Cc1c(NCCO)ccc([N+](=O)[O-])c1NCCO`, the inhibition is -1.81% (inactive).
On to `Cc1cc(C(=O)COC(=O)CCCN2C(=O)c3ccccc3C2=O)c(C)n1C`, for which the inhibition was 6.08% (inactive).
Turning to `Cc1ccc(NC(=O)c2cccc(S(=O)(=O)N3CCCc4ccccc43)c2)nc1`, the inhibition is 2.43% (inactive).
For `CC1(c2ccccc2)NC(=O)N(CC(=O)N2CC(=O)Nc3ccccc32)C1=O` (stereo not drawn), the inhibition was -7.07% (inactive).
Regarding `Cc1ccc(S(=O)(=O)N2CCN(C(=O)Cn3c(=O)cnc4ccccc43)CC2)c(C)c1`, the inhibition was 12.2% (inactive).
The result for `NC(=O)COc1ccccc1C(=O)NC12CC3CC(CC(C3)C1)C2` reads 3.86% (inactive); that for `CC(NC(=O)COC(=O)C1CCN(S(=O)(=O)c2ccccc2C(F)(F)F)CC1)c1ccccc1` (stereo not drawn), -7.62% (inactive); that for `Cc1cccc(NC(=O)c2cccnc2Cl)n1`, 2.81% (inactive).
The same measure for `Cc1csc(NC(=O)C2CCN(S(=O)(=O)c3ccccc3)CC2)n1`: -1.69% (inactive).
For the compound `COc1ccc([C@H]2CC(=O)C=C(c3ccc(OC(F)(F)F)cc3)C2)cc1OC`, the inhibition is -6.36% (inactive).
As to `COc1cc(C(CCN2CCN(c3ccccc3)CC2)c2c(OC)cc(OC)c3ccc(=O)oc23)cc(OC)c1OC` (stereo not drawn), the inhibition was 15.2% (inactive).
Regarding `CCOC(=O)c1cc(NC(=O)c2ccc(Cl)cc2)c(=O)oc1-c1ccccc1`, the inhibition was 81.6% (active).
Take `Cc1ccc(S(=O)(=O)c2c(COC(=O)c3cccc(Cl)c3)c(-c3ccccc3)nn2C)cc1`: the inhibition is 7.27% (inactive).
Take `O=C(NNc1ccccc1Cl)C(O)(c1cccc(C(F)(F)F)c1)c1cccc(C(F)(F)F)c1`: the inhibition is 94.5% (active).
With `Cc1cc(C(=O)CCl)c(C)n1CC1COc2ccccc2O1` (stereo not drawn), the inhibition is 78.9% (active).
The result for `O=c1c2cc(Br)ccc2nc(-c2cccc(Cl)c2)n1O` reads 40.4% (inactive); that for `CCCCn1c(N)c(N(CC)C(=O)/C=C/c2ccco2)c(=O)[nH]c1=O`, 15.3% (inactive).
Regarding `Cc1cccc(Nc2ccccc2C(=O)NCc2ccco2)c1C`, the inhibition was 54.5% (active).
The result for `NNC(=O)c1ccc(COCC(F)(F)C(F)F)cc1` reads 6.42% (inactive); that for `O=C(CCc1ccccc1)Nc1ccc(NC(=O)C2CCCCC2)nc1`, 11% (inactive).
Turning to `CCOC(=O)C1=C(C)N=C2c3ccccc3C(=O)C2C1c1ccc(Br)cc1` (stereo not drawn), the inhibition was 24% (inactive).
For `CSc1ccccc1NC(=O)COC(=O)CCCOc1ccc(C)cc1`, the inhibition was 2.26% (inactive).
`COCn1c(C(O)c2ccccc2)cc2ccccc21` (stereo not drawn): the inhibition is -4.01% (inactive).
The same measure for `O=C1CCC/C=C/C[C@@H](CC(=O)N(CCO)Cc2ccccc2)C(=O)NC[C@H](c2ccccc2)O1`: -21.8% (inactive); for `CSc1nc(N)c(C#N)c(-c2ccccc2Cl)c1C#N`: 58.4% (active); for `COc1ccc(C2c3c(C)nn(-c4ccccc4)c3NC(=O)N2c2ccccc2)cc1` (stereo not drawn): 9.76% (inactive).

What is called inhibition is the drop in the measured response relative to a control, in per cent.

The values above are taken from PubChem BioAssay AID485346 (Sanford-Burnham Center for Chemical Genomics, 2010).
